Measured values published in ChEMBL document CHEMBL4808148, “HDAC6 screening dataset using tau-based substrate in an enzymatic assay yields selective inhibitors and activators” (2021).
Out of some 5,600 compounds screened, about 390 (7%) showed an effect of 50% or more. The sample as a whole holds a higher share of strong results than the screen did.

Target: T1, Protein deacetylase HDAC6 (Homo sapiens) (UniProt Q9UBN7)
T1 sequence (whole entry): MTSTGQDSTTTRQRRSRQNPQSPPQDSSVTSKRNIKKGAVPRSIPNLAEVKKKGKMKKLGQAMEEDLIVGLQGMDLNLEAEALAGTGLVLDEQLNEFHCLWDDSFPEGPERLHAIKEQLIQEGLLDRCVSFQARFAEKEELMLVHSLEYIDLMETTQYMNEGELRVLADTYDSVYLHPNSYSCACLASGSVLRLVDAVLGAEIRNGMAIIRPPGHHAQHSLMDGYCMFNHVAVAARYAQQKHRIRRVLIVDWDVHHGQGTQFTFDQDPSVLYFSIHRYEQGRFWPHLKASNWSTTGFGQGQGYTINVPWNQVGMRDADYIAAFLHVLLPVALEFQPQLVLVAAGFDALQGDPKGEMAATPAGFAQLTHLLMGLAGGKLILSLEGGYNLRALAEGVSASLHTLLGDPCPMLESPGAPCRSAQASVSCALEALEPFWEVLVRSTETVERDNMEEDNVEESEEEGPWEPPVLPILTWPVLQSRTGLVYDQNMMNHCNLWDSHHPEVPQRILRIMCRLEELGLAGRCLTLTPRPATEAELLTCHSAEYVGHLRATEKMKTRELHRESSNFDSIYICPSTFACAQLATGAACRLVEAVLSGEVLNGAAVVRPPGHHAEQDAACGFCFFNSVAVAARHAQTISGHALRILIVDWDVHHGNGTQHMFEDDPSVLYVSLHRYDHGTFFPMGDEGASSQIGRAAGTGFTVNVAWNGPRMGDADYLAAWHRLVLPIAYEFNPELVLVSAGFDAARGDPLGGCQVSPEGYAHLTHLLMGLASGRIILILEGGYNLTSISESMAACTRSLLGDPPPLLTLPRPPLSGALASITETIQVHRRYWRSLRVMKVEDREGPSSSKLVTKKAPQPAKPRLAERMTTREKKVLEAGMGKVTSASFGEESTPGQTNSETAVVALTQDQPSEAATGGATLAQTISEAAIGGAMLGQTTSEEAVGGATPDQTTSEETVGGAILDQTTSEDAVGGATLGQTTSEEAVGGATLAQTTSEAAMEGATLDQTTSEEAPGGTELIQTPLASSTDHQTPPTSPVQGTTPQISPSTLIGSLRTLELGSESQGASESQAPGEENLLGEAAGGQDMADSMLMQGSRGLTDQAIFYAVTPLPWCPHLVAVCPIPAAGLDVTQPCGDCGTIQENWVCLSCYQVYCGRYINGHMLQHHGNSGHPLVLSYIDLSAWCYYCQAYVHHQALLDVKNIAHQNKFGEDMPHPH
Details: at 10 µM

SMILES	inhibition [%]
Cc1ccc(NC2=NCCN2)c(Cl)c1	7.22
Nc1ccc(C(=O)OCC(O)CO)cc1 (stereo not given)	14.1
O=C(O)CCCNC(=O)c1cccnc1	28.7
CCCSc1ccc2[nH]c(NC(=O)OC)nc2c1	58.8
CCCCCCCCCCCCCCCc1cccc(OCC(=O)NCCO)c1	-3.57
O=C(c1cn(Cc2cncn2Cc2ccc(Br)cc2)cc1-c1cccc2ccccc12)N1CCOCC1	-6.62
OCCNC1CCCc2c1[nH]c1ccc(-c3ccccc3)cc21 (stereo not given)	59.1
CCC(=O)c1ccc(OCC(O)CN2CCN(c3ccccc3)CC2)cc1 (stereo not given)	19.9
C[C@]12CCC(=O)C=C1CC[C@@H]1[C@@H]2[C@@H](O)C[C@]2(C)C(=O)CC[C@@H]12	-0.5
O=C(CC1CC(c2ccc(F)cc2F)=NO1)N1CCOCC1 (racemic)	99.4
CCC(C)c1ccc(NC(=O)Cn2cnc3c2c(=O)n(C)c(=O)n3C)cc1 (stereo not given)	18.1
CS(=O)(=O)c1ccc(-c2cn3ccccc3n2)cc1	99.6
CC(CNC1CCCCC1)OC(=O)c1ccccc1 (stereo not given)	34.8
O=c1c(O)c(-c2ccc(O)c(O)c2)oc2cc(O)cc(O)c12	98.5
CCN(CC)CCNC(=O)c1ccccc1I	13.2
Cc1[nH]c(/C=C2\C(=O)Nc3cc(-c4ccccc4)ccc32)c(C)c1CCC(=O)O	95.2
CN[C@@H]1[C@H](O[C@H]2[C@H](O[C@H]3[C@H](O)[C@@H](O)[C@H](NC(=N)N)[C@@H](O)[C@@H]3NC(=N)N)O[C@@H](C)[C@]2(O)CO)O[C@@H](CO)[C@H](O)[C@H]1O	8.93
O=C(O)c1ccccc1Nc1cccc(C(F)(F)F)c1	30.6
N[C@@H](CSCC(=O)O)C(=O)O	17.8
C[C@H](CCC(=O)O)[C@H]1CC[C@H]2[C@@H]3[C@@H](O)C[C@@H]4C[C@H](O)CC[C@]4(C)[C@H]3CC[C@]12C	62.8
CC(C)(C)c1ccc(C(=O)Nc2cn3cc(-n4ccnc4)ccc3n2)cc1	101
CC(C)Cc1ccc(C(C)C(=O)NCCO)cc1 (stereo not given)	5.6
Cc1cc(C)nc(NS(=O)(=O)c2ccc(NC(=S)NC(=O)COc3ccc(Br)cc3Cl)cc2)n1	19.5
COc1cc(OCc2cccc(-c3ccccc3)c2C)cc(OC)c1CN1CCCC[C@H]1C(=O)O	64.2
N[C@@H]1CCN(c2cccnc2)C1	18.5
Cc1cnc(Nc2ccc(F)cc2Cl)nc1-c1c[nH]c(C(=O)N[C@H](CO)c2cccc(Cl)c2)c1	54.4
CC(C)(C(=O)O)c1ccc(C(=O)CCCN2CCC(OC(c3ccccc3)c3ccccc3)CC2)cc1	3.08
Cc1cccc(NC(=O)N[C@@H]2N=C(c3ccccc3)c3ccccc3N(C)C2=O)c1	10.7

SMILES	inhibition [%]
CC1(C)CC[C@]2(C(=O)O)CC[C@]3(C)[C@H](C(=O)C=C4[C@@]5(C)C=C(C#N)C(=O)C(C)(C)[C@@H]5CC[C@]43C)[C@@H]2C1	11.2
COC(=O)c1ccc(N2CCN(C)CC2)c(NC(=O)c2cccc(OC)c2)c1	5.02
C=C1/C(=C\C=C2/CCC[C@]3(C)[C@@H]([C@H](C)/C=C/[C@H](C)C(C)(C)O)CC[C@@H]23)C[C@@H](O)C[C@@H]1O	-3.96
O=C(Nc1cnc(Cl)nc1)c1ccc(F)c(F)c1	8.67
CCC[S+]([O-])c1ccc2[nH]c(NC(=O)OC)nc2c1 (stereo not given)	18.6
CN[C@H]1C[C@@H](N)[C@H](O)[C@@H](O[C@@H]2O[C@H](CO)[C@H](O)[C@@H]3OC4(O[C@H]23)O[C@H]([C@@H](N)CO)[C@H](O)[C@H](O)[C@H]4O)[C@@H]1O (stereo not given in full)	6.11
NC(=O)CN1C=CCC(C(N)=O)=C1	-1.44
CCOC(=O)[C@@](C)(N)Cc1ccc(O)c(O)c1	35
COC(=O)[C@H](CC(C)C)NC(=O)[C@H](N)CC(C)C	10.2
CC(=O)N1CCC(NC(=O)c2ccc(F)cc2)CC1	13.7
Cn1c(/C=C/C(=O)NO)ccc1/C=C/C(=O)c1cccc(F)c1	98.6
Cc1cccc(Oc2cnc(=O)[nH]c2)c1	16.9
N#Cc1ccc2[nH]c(O)c(-c3ccc(CN4CCOCC4)cn3)c2c1	11.3
C[C@]12CC[C@H]3[C@@H](CCC4=CC(=O)CC[C@@]43C)[C@@H]1CC[C@@H]2C(=O)CO	32.2
C[N+](C)(CF)CCO	0.62
CC(O)C(CO)NC(=O)C1CSSCC(NC(=O)C(N)Cc2ccccc2)C(=O)NC(Cc2ccccc2)C(=O)NC(Cc2c[nH]c3ccccc23)C(=O)NC(CCCCN)C(=O)NC(C(C)O)C(=O)N1 (stereo not given)	19.6
O=C(Nc1ccc(Cl)cc1)Nc1ccc(Cl)c(Cl)c1	52.2
COc1ccc(-c2cnc3c(-c4cccc5ncccc45)cnn3c2)cc1	-9.41
CN1[C@@H]2C[C@@H](O)C[C@H]1[C@@H]1O[C@@H]12	91.4
CC(C)OC(=O)N[C@H]1Cc2c(n(Cc3ccccn3)c3ccc(C#N)cc23)C1	-8.91
CN/C(=N\S(=O)(=O)c1ccc(Cl)cc1)N1CC(c2ccccc2)C(c2ccc(Cl)cc2)=N1 (racemic)	9.02
CC1(C)CCC(C)(C)c2cc(C#Cc3ccc(C(=O)O)cc3)ccc21	-3.59
CC(=O)NS(=O)(=O)c1ccc(NC(=O)c2ccccc2C(=O)O)cc1	-8.72
O=c1c2ccccc2[se]n1-c1ccccc1	107
Oc1cc(CNC(=S)/C=C/c2cc(O)c(O)c(Br)c2)cc(O)c1O	36
CN1CCN(c2cccc3[nH]c(=O)oc23)CC1	26.1
Nc1c(S(=O)(=O)O)cc(Nc2cccc3ccccc23)c2c1C(=O)c1ccccc1C2=O	30.6
